From PubChem
NOMO-1 viab – NOMO-1 AML cell viability reduction, primary screen, STK33 inhibitor project, CellTiter-Glo luminescence; NOMO-1 AML viability, 72 h; inhibition, % (concentration not given with the values); hit rate 7.5% among 37,000; AID 2330, 2010; in the data active = inhibition above about 80%; inconclusive = no clear call, values can overlap the other calls
STK33 kin inh – STK33 kinase inhibitors, primary screen, biochemical, luminescence, ADP-Glo, MBP substrate; Serine/threonine-protein kinase 33 (Homo sapiens), Q9BYT3; inhibition, % at 12.5 µM; hit rate 0.44% among 27,000; in the data active = inhibition above about 20%; inconclusive = no clear call, values can overlap the other calls
Target sequence (Q9BYT3 whole entry, looked up): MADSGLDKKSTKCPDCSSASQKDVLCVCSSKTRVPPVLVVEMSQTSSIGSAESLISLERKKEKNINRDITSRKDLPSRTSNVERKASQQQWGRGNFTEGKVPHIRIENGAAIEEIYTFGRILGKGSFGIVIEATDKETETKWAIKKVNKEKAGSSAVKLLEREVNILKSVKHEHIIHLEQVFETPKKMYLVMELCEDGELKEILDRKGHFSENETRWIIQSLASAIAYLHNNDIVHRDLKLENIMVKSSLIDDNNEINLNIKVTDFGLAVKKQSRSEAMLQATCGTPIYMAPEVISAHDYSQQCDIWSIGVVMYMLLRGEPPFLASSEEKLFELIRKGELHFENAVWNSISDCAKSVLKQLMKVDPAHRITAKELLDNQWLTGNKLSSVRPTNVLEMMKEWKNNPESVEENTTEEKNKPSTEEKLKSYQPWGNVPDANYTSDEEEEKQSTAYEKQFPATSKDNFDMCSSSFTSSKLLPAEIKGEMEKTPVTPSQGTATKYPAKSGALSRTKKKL
PD-1 reversal – activators reversing PD-1 mediated T-cell inhibition, primary screen, luminescence, primary human CD4 T cells, PD-L1 beads; CellTiter-Glo 96 h; activation, % (no concentration beside the values); 29,000 tested, under 10 active; AID 2316, 2010; call rule not given here
Each line names hits and unclear results; the compound was inactive in the other large screens. This is one part of a sample in which hits are shown more often than they occur.

C[C@@H]1CCCCO[C@@H](CN(C)C(=O)Nc2ccc(C(F)(F)F)cc2)[C@@H](C)CN([C@H](C)CO)C(=O)c2cc(NC(=O)c3ccccc3)ccc2O1	NOMO-1 viab 90.6
CCOc1ccc2nc(SCC(=O)Nc3cccc(C(F)(F)F)c3)sc2c1	none (no result: PD-1 reversal)
C[C@H]1CN([C@@H](C)CO)C(=O)c2cc(NC(=O)CCC(F)(F)F)ccc2O[C@@H]1CN(C)Cc1ccc2c(c1)OCO2	none
Cc1ccc(C)c(C(Nc2ccccn2)c2ccc3ccc(C)nc3c2O)c1 (stereo not given)	NOMO-1 viab 107, STK33 kin inh inconclusive
C[C@H]1CN([C@@H](C)CO)C(=O)c2cc(NC(=O)Nc3ccccc3)ccc2O[C@@H]1CN(C)C(=O)Nc1ccc(C(F)(F)F)cc1	none (no result: STK33 kin inh)
COc1ccc(NC(=O)Nc2ccc3c(c2)CC(=O)N([C@@H](C)CO)C[C@H](C)[C@H](CN(C)S(=O)(=O)c2ccc(C)cc2)O3)cc1	NOMO-1 viab 128 (no result: STK33 kin inh, PD-1 reversal)
C[C@@H]1CN([C@@H](C)CO)C(=O)Cc2cc(NC(=O)Nc3ccc(C(F)(F)F)cc3)ccc2O[C@@H]1CN(C)C(=O)Nc1ccc2c(c1)OCO2	NOMO-1 viab 125 (no result: STK33 kin inh, PD-1 reversal)
C=C1C(=O)O[C@@H]2/C=C(\C)[C@H](OC(C)=O)C/C=C(/C)C[C@@H](OC(=O)/C(=C/CO)CO)C12 (stereo not given in full)	NOMO-1 viab 108
COc1ccc(NC(=O)Nc2ccc3c(c2)CC(=O)N([C@@H](C)CO)C[C@H](C)[C@H](CN(C)Cc2ccc(C(=O)Nc4ccccc4N)cc2)O3)cc1	NOMO-1 viab 125.7 (no result: STK33 kin inh)
C[C@@H]1CN([C@H](C)CO)C(=O)c2cc(NC(=O)Cc3cn(C)c4ccccc34)ccc2O[C@H]1CN(C)Cc1ccc(C(F)(F)F)cc1	none
O=C(CSc1nnc(-c2ccccc2O)n1-c1ccccc1)Nc1ccccc1Cl	none (no result: PD-1 reversal)
Cc1cccc(NC(c2ccc(C)s2)c2ccc3ccc(C)nc3c2O)n1 (stereo not given)	none (no result: NOMO-1 viab, PD-1 reversal)
CC(C)NC(=O)Nc1cccc2c1O[C@H](CN(C)Cc1ccc(C(F)(F)F)cc1)[C@@H](C)CN([C@@H](C)CO)C2=O	none (no result: STK33 kin inh)
C#CCOc1ccc(C(Nc2ccccn2)c2ccc3cccnc3c2O)cc1 (stereo not given)	NOMO-1 viab 113 (no result: PD-1 reversal)
Cc1sc(NC(=O)c2ccccc2)c(C(=O)N2CCCCC2)c1C	none (no result: STK33 kin inh)
C=C1C(=O)O[C@@H]2/C=C(/C)[C@H](O)CC(=O)[C@](C)(O)C[C@@H](OC(=O)/C(C)=C/C)[C@@H]12	none (no result: NOMO-1 viab, PD-1 reversal)
O=C(Nc1ncnc2sc3c(c12)CCCCC3)c1ccc(F)cc1	NOMO-1 viab 109 (no result: STK33 kin inh)
C[C@@H]1CN([C@H](C)CO)C(=O)c2cc(NC(=O)Nc3ccc(C(F)(F)F)cc3)ccc2O[C@@H]1CN(C)Cc1ccc(C(F)(F)F)cc1	NOMO-1 viab 115 (no result: STK33 kin inh)
C=C1C(=O)O[C@@H]2[C@H]3C(=C)[C@@H](O[C@@H]4O[C@H](CO)[C@@H](O)[C@H](O)[C@H]4O)C[C@H]3C(=C)C[C@@H](O)[C@@H]12	none
O=C(CC(Sc1ccccc1C(=O)O)c1ccc(F)cc1)c1ccc(F)cc1 (stereo not given)	NOMO-1 viab 117 (no result: STK33 kin inh)
O=C(CSC1N=C2C=CC=CC2O1)c1ccccc1 (stereo not given)	none (no result: STK33 kin inh)
COc1ccc(NC(=O)Nc2ccc3c(c2)CC(=O)N([C@H](C)CO)C[C@H](C)[C@H](CN(C)Cc2ccc(C(=O)Nc4ccccc4N)cc2)O3)cc1	NOMO-1 viab 127.2 (no result: STK33 kin inh)
O=C(Nc1c(Cl)cc(Cl)cc1C(=O)NCCN1CCOCC1)c1cccc([N+](=O)[O-])c1	none (no result: PD-1 reversal)
CC1CCC2(C)C(CC(O)C(O)C2(O)CO)C1(C)CCc1ccoc1 (stereo not given)	none
COc1ccc(C(=O)n2nc3c(c2-c2ccc(OC)cc2)COC(C)(C)C3)cc1	none (no result: STK33 kin inh)
COC(=O)c1ccc(NC(=O)COc2cccc3ccccc23)cc1	none (no result: STK33 kin inh)
COc1ccc(NC(=O)Nc2ccc3c(c2)CC(=O)N([C@H](C)CO)C[C@@H](C)[C@@H](CN(C)S(=O)(=O)c2ccc(C)cc2)O3)cc1	none
COc1ccccc1-n1c(SC(C)C(=O)N2CCCCC2)nc2ccc(I)cc2c1=O (stereo not given)	none
CC1=C(C(=O)Nc2ccc(Cl)cc2)C(c2cccc(F)c2)n2nc(CCCO)nc2N1 (stereo not given)	none (no result: PD-1 reversal)
COc1ccc(CN(C)C[C@H]2Oc3ccc(NC(=O)Nc4cccc5ccccc45)cc3C(=O)N([C@H](C)CO)C[C@@H]2C)cc1	none (no result: STK33 kin inh)
COc1ccc(OC)c2c(=O)cc(C(=O)O)oc12	none (no result: STK33 kin inh)
CCOc1ccccc1C(=O)Nc1ccc(S(=O)(=O)Nc2ccccn2)cc1	STK33 kin inh 24
C[C@@H]1CN([C@H](C)CO)C(=O)Cc2cc(NC(=O)NC3CCCCC3)ccc2O[C@@H]1CN(C)Cc1ccc(C(F)(F)F)cc1	NOMO-1 viab 109
C[C@@H]1CN([C@@H](C)CO)C(=O)Cc2cc(NC(=O)Nc3ccccc3)ccc2O[C@@H]1CN(C)S(=O)(=O)c1ccc(Cl)cc1	none
C[C@H](CO)N1C[C@H](C)[C@H](CN(C)Cc2ccc(Cl)c(Cl)c2)Oc2ccc(NS(=O)(=O)c3ccc(Cl)cc3)cc2C1=O	none
